Experimental data as given in the supplement of paper PMC8728848.
This excerpt belongs to a sample that is enriched for the strongest signals.

Columns and labels:
Experiment in all cases: glycan array binding signal (z-score within array); higher = stronger binding
Conditions in all cases: glycan notation: IUPAC condensed, linker removed
GlcNAc(b1-3)Gal(b1-4)Glc = molecular target: GlcNAc(b1-3)Gal(b1-4)Glc
Outline: (§1)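 The Consortium for Functional Glycomics database supplied 3228 glycan arrays, of which those lacking an available protein sequence were dropped. The binding signal, a within-array Z-score, was averaged across arrays of the same protein sequence and across linkers. Negative scores can be read as non-binding.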

[1] = molecular target: GlcNAc(b1-3)Gal(b1-4)GlcNAc(b1-3)Gal(b1-4)GlcNAc(b1-3)Gal(b1-4)GlcNAc(b1-3)Gal(b1-4)GlcNAc(b1-2)Man(a1-3)[GlcNAc(b1-3)Gal(b1-4)GlcNAc(b1-3)Gal(b1-4)GlcNAc(b1-3)Gal(b1-4)GlcNAc(b1-3)Gal(b1-4)GlcNAc(b1-2)Man(a1-6)]Man(b1-4)GlcNAc(b1-4)[Fuc(a1-6)]GlcNAc
Outline: as §1

[2] = molecular target: GlcNAc(b1-3)Gal(b1-4)GlcNAc(b1-3)GalNAc
Outline: as §1

[3] = molecular target: GlcNAc(b1-3)Gal(b1-4)GlcNAc(b1-6)[GlcNAc(b1-3)]Gal(b1-4)GlcNAc
Outline: as §1

[4] = molecular target: GlcNAc(b1-3)[GlcNAc(b1-4)][GlcNAc(b1-6)]GlcNAc
Outline: as §1

[5] = molecular target: GlcNAc(b1-4)GlcNAc(b1-4)GlcNAc(b1-4)GlcNAc(b1-4)GlcNAc
Outline: as §1

Kdn(a2-6)Gal(b1-4)GlcNAc = molecular target: Kdn(a2-6)Gal(b1-4)GlcNAc
Outline: as §1

[6] = molecular target: Man(a1-2)Man(a1-6)[Man(a1-3)]Man(a1-6)[Man(a1-2)Man(a1-2)Man(a1-3)]Man
Outline: as §1

[7] = molecular target: Neu5Ac(a2-3)Gal(b1-4)GlcNAc(b1-2)[Neu5Ac(a2-3)Gal(b1-4)GlcNAc(b1-4)]Man(a1-3)[GlcNAc(b1-4)][Neu5Ac(a2-3)Gal(b1-4)GlcNAc(b1-2)[Neu5Ac(a2-3)Gal(b1-4)GlcNAc(b1-6)]Man(a1-6)]Man(b1-4)GlcNAc(b1-4)GlcNAc
Outline: as §1

[8] = molecular target: Neu5Ac(a2-3)Gal(b1-4)[Fuc(a1-3)]GlcNAc(b1-3)Gal(b1-4)[Fuc(a1-3)]GlcNAc(b1-3)Gal(b1-4)[Fuc(a1-3)]GlcNAc
Outline: as §1

Neu5Ac(a2-3)GalNAc = molecular target: Neu5Ac(a2-3)GalNAc
Outline: as §1

[9] = molecular target: Neu5Ac(a2-6)Gal(b1-4)GlcNAc(b1-2)Man(a1-3)[Gal(b1-4)GlcNAc(b1-2)Man(a1-6)]Man(b1-4)GlcNAc(b1-4)GlcNAc
Outline: as §1

[10] = molecular target: Neu5Ac(a2-6)Gal(b1-4)GlcNAc(b1-2)Man(a1-6)Man(b1-4)GlcNAc(b1-4)GlcNAc
Outline: as §1

[11] = molecular target: Neu5Ac(a2-6)Gal(b1-4)GlcNAc(b1-3)Gal(b1-4)GlcNAc(b1-6)[Gal(b1-3)]GalNAc
Outline: as §1

[12] = molecular target: Neu5Ac(a2-6)Gal(b1-4)GlcNAc(b1-6)[Gal(b1-3)GlcNAc(b1-3)]Gal(b1-4)Glc
Outline: as §1

[13] = molecular target: Neu5Ac(a2-6)Gal(b1-4)GlcNAc6S
Outline: as §1

[14] = molecular target: Neu5Gc(a2-3)Gal(b1-3)[Fuc(a1-4)]GlcNAc
Outline: as §1

B1: pTFF2 (Sus scrofa), P01359 (protein)
chain: KPAACRCSRQDPKNRVNCGFPGITSDQCFTSGCCFDSQVPGVPWCFKPLPAQESEECVMEVSARKNCGYPGISPEDCAARNCCFSDTIPEVPWCFFPMSVEACHY
glycan array binding signal (z-score) (GlcNAc(b1-3)Gal(b1-4)Glc): -0.368 | glycan array binding signal (z-score) [1]: 4.15 | glycan array binding signal (z-score) [2]: 3.21 | glycan array binding signal (z-score) [3]: -0.954 | glycan array binding signal (z-score) [4]: 0.277 | glycan array binding signal (z-score) [5]: -0.168 | glycan array binding signal (z-score) (Kdn(a2-6)Gal(b1-4)GlcNAc): 0.54 | glycan array binding signal (z-score) [6]: 0.712 | glycan array binding signal (z-score) [7]: 6.13 | glycan array binding signal (z-score) [8]: -0.094 | glycan array binding signal (z-score) (Neu5Ac(a2-3)GalNAc): 1.05 | glycan array binding signal (z-score) [9]: 0.708 | glycan array binding signal (z-score) [10]: 2.29 | glycan array binding signal (z-score) [11]: -0.859 | glycan array binding signal (z-score) [12]: -0.007 | glycan array binding signal (z-score) [13]: -1.45 | glycan array binding signal (z-score) [14]: 0.024
